Out of some 33,000 compounds screened, about 40 (0.1%) were called active. The sample holds actives, similar compounds and a random draw of the others, so the mix is not that of the screen. Rule as the data show it: active = z-score below about -3; inactive = the rest.

The nature of this experiment: inhibitors of measles virus growth in cells, primary screen, measles RdRp inhibitor project, cell-based, single point, HTS (AID 745). The note with it: infected Vero cells, GFP fluorescence, 64 h; stronger effect = lower value.
Regarding `COc1nc(SC)nnc1C`, the z-score is -5.82 (active). On to `CC(C)c1ccc(NC(=O)c2ccc(NC3CCCC(C)C3C)c([N+](=O)[O-])c2)cc1` (configuration not stated), for which the z-score is -0.26 (inactive). In the case of `CCOc1ccc(C(=O)Nc2ccc3nn(-c4ccc(OC)cc4)nc3c2)cc1Cl` it was 0.27 (inactive); in that of `CCCn1c2ccccc2c2n[nH]c(=S)nc21`, -0.86 (inactive).

With `Cc1cccc(NC(=O)c2c(NC(=O)c3ccncc3)sc3c2CCC(C(C)(C)C)C3)c1` (configuration not stated), the z-score was -0.43 (inactive).

Take `COc1ccc(-n2cnc3cc(C(=O)NC4CCCC4)ccc32)cc1`: the z-score is -0.86 (inactive). In the case of `COc1ccc(OC)c(C2Nc3cccc4cccc(c34)N2)c1` it was -0.45 (inactive). To `O=S1(=O)N=C(N2CCCCC2)c2ccccc21` belongs 2.63 (inactive). In the case of `O=C(NCc1ccccc1)c1ccc2c(=O)n(-c3ccccc3)c(=S)[nH]c2c1` it was 0.39 (inactive).

As to `CC1=C(C(=O)N2CCOCC2)C(c2cccc(Cl)c2)C2=C(CCCC2=O)N1` (configuration not stated), the z-score was 0.7 (inactive). In the case of `CCOCCOC(=O)C1=C(C)NC(=O)NC1c1cccc([N+](=O)[O-])c1` (configuration not stated) it was 4.15 (inactive); in that of `O=C(CSc1nc2c(cnn2-c2ccc(F)cc2)c(=O)[nH]1)N1CCCCCC1`, -0.88 (inactive); in that of `O=C1CCCc2oc3c(cc(NS(=O)(=O)c4ccc(Cl)cc4)c4ccccc43)c21`, -0.4 (inactive).

On to `O=C(NCc1ccccc1)c1ccc(CSCc2ccccc2Cl)o1`, for which the z-score is -0.18 (inactive). In the case of `COc1ccccc1-n1c(C)nc2cc(C(=O)NCc3cccnc3)ccc21` it was 1.95 (inactive).

Turning to `CCCCSc1nnc2c(n1)OC(c1ccc3c(c1)OCO3)N(C(C)=O)c1ccccc1-2` (configuration not stated), the z-score is 0.17 (inactive). In the case of `Cc1cc(N2C(=O)c3ccccc3C2=O)ccc1Br` it was -1.04 (inactive). To `CCOC(=O)c1c(C)nc2c(C#N)c(C)n(-c3ccccc3)c2c1-c1ccc(Br)cc1` belongs 3.74 (inactive); to `COc1ccc(C2C(C(=O)Nc3ccc(Br)cc3C)c3ccccc3C(=O)N2C)cc1` (configuration not stated), -0.56 (inactive); to `Cc1cc(C(=O)NCCCN=C2NS(=O)(=O)c3ccccc32)c2ccccc2n1`, 1.11 (inactive). In the case of `O=[N+]([O-])c1ccc(C=Nc2ccc(-c3nc4ccccc4o3)cc2)s1` it was -1.32 (inactive).

Turning to `COc1cc(NS(=O)(=O)c2ccc(NC(=O)CN3C(=O)c4ccccc4C3=O)cc2)ncn1`, the z-score is -0.53 (inactive). To `CN(C(=O)CCn1c(=S)oc2ccccc21)C1CCCCC1` belongs -2.69 (inactive); to `Cc1ccc(Cl)cc1N1CCN(C(=O)CCCn2c(=S)[nH]c3cc4c(cc3c2=O)OCO4)CC1`, 1.87 (inactive). To `CCCCNC(=O)c1cnn2c(C)c(Cc3ccccc3)c(C)nc12` belongs -0.18 (inactive).

As to `Cc1ccc(-c2cc3nc(C)cc(C(F)(F)F)n3n2)cc1`, the z-score is -0.75 (inactive). In the case of `Cc1noc(NS(=O)(=O)c2ccc(NC(=O)c3cccc(Br)c3)cc2)c1C` it was 0.43 (inactive); in that of `CC1CCC(NS(=O)(=O)c2ccc3c(c2)oc(=O)n3C)CC1` (configuration not stated), -0.87 (inactive); in that of `COc1ccc(C2C(C(=O)Nc3ccccc3F)=C(C)NC3=C2C(=O)CCC3)cc1OC` (configuration not stated), 0.03 (inactive). In the case of `COc1cc(C2CC(=O)c3cnc(NC(C)=O)nc3C2)cc(OC)c1OC` (configuration not stated) it was 1.22 (inactive). In the case of `Cc1ccc2nc(-c3ccccc3)c(Nc3ccccc3C)n2c1` it was -1.03 (inactive); in that of `CCOc1ccc(C(=O)Nc2cccc(-c3nc4cc(C)ccc4o3)c2)cc1Br`, -0.49 (inactive). `CC(=O)Nc1cc(C(=O)N(C)CCC#N)ccc1Sc1ccc(Cl)cc1`: the z-score was -1.08 (inactive). To `Cc1ccc(Sc2c(C)nn(C(C)(C)C)c2OC(=O)C2CCCC2)cc1` belongs -0.01 (inactive); to `Cc1ccccc1C(=O)Nc1cccc(F)c1`, 1.39 (inactive). In the case of `Cc1cccc(NC(=O)c2ccc(F)c(S(=O)(=O)N3CC(C)CC(C)C3)c2)c1` (configuration not stated) it was -0.97 (inactive). Regarding `C=CCN1C(=O)c2ccccc2Sc2ccc(C(=O)NCCOC)cc21`, the z-score is 1.28 (inactive). To `CC1Cc2nc(SCC(=O)Nc3cccc(Cl)c3)n(C)c(=O)c2S1` (configuration not stated) belongs 0 (inactive); to `COc1cccc(NC(=O)Cn2cc(C(=O)C(F)(F)F)c3ccccc32)c1`, -0.44 (inactive). Regarding `COCCNC(=O)c1ccc(N2CC3CC(C2)c2cccc(=O)n2C3)c(NC(=O)c2cc3ccccc3oc2=O)c1` (configuration not stated), the z-score is 0.89 (inactive). In the case of `COc1ccc2nc(SCc3ccc(Cl)cc3)[nH]c2c1` it was 0.1 (inactive); in that of `CC1=C(C(=O)OCC(C)C)C(c2ccc(OCc3ccccc3)cc2)N2C(=O)CCSC2=N1` (configuration not stated), -0.14 (inactive); in that of `CCN1CCN(c2cc(C)c3cc(NC(=O)CCC4CCCC4)ccc3n2)CC1`, -0.38 (inactive). Take `CCN(CC)C(=O)C1c2cc(OC)c(OC)cc2C(=O)N(C)C1c1ccc(SC)cc1` (configuration not stated): the z-score is 0.35 (inactive). In the case of `Nc1nc2ccccc2n1CCOc1ccc([N+](=O)[O-])cc1` it was -0.25 (inactive); in that of `Cc1ccc2nsnc2c1S(=O)(=O)Nc1ccc(Br)cc1`, -1.76 (inactive). To `CCNS(=O)(=O)c1cc(-c2nnc(Nc3cccc(C(F)(F)F)c3)c3ccccc23)ccc1C` belongs -0.06 (inactive); to `C=CCn1c(SCCCC)nc2sc3c(c2c1=O)CCC3`, 1.46 (inactive). To `Cc1ccc2nc(N3CCC(C(=O)NC4CCCCC4)CC3)[nH]c2c1` belongs 3.44 (inactive); to `CSCCC1(C(=O)O)NC(c2cc(I)ccc2O)C2C(=O)N(Cc3ccccc3)C(=O)C21` (configuration not stated), -0.74 (inactive); to `COc1ccc2c(c1)c(C(=O)CNc1nc(C)c(C)s1)c(C)n2C`, -1 (inactive). In the case of `O=C1C2C3c4ccccc4C(Br)(c4ccccc43)C2C(=O)N1c1ccc([N+](=O)[O-])cc1` (configuration not stated), the z-score is -0.34 (inactive). To `CCOc1ccc(-c2cc(C(=O)N3CCN(Cc4ccc5c(c4)OCO5)CC3)c3ccccc3n2)cc1` belongs 0.33 (inactive); to `O=C(NCCN1CCOCC1)c1cc(Sc2cccc(Cl)c2)nc2ccccc12`, 0.36 (inactive). For the compound `COC(=O)c1ccc(Sc2ccc(C)cc2)c([N+](=O)[O-])c1`, the z-score was 0.34 (inactive). In the case of `COc1cc(CNc2ccc3[nH]c(=O)[nH]c3c2)ccc1OCc1cccs1` it was -1.62 (inactive); in that of `CC(C)c1ccc(NS(=O)(=O)c2ccc3[nH]cc(C(=O)NC4CCCC4)c(=O)c3c2)cc1`, -2.24 (inactive); in that of `O=C1NC(c2ccccc2)Oc2ccccc21` (configuration not stated), -0.5 (inactive). In the case of `Nc1c(C(=O)Nc2ccc(Br)cc2)sc2nc3c(c(-c4ccco4)c12)CCCCC3` it was -0.89 (inactive); in that of `CCn1cc(C(=O)NCCCN2CCCCCC2)c2cc(OC)c(OC)cc2c1=O`, -0.6 (inactive); in that of `O=C(CSc1nc2c([nH]c3ccccc32)c(=O)n1-c1cccc(Cl)c1)Nc1nccs1`, -1.08 (inactive). In the case of `CN1CCN(C(=O)c2cnn3c(C(F)(F)F)cc(-c4ccc(Br)cc4)nc23)CC1` it was -0.34 (inactive); in that of `Fc1ccccc1CSc1nc(NCC2CCCO2)c2ccccc2n1` (configuration not stated), -1.9 (inactive); in that of `CN(C)c1ccc(C(O)(c2ccccc2)c2ccccc2)cc1`, -0.51 (inactive). Take `CCCC12CN3CC(C)(CN(C1)C3c1ccccc1Cl)C2=O` (configuration not stated): the z-score was -0.48 (inactive). Regarding `O=C(NCc1ccc(F)cc1)c1ccc2c(=O)n(C3CCCC3)c(=S)[nH]c2c1`, the z-score was -0.53 (inactive). To `O=C(Nc1ccccc1-c1nc2ccccc2s1)c1ccc(S(=O)(=O)N2CCCCCC2)cc1` belongs 0.69 (inactive); to `O=[N+]([O-])c1ccc(N2CCCCCC2)c(S(=O)(=O)N2CCOCC2)c1`, -0.01 (inactive); to `C=CCC1(C#N)C(=S)NC(c2ccccc2)=C(C(=O)OCC)C1c1cccnc1` (configuration not stated), 1.37 (inactive). In the case of `Cc1ccc(-n2c(SCC(=O)OCc3ccccc3)nc3c(c2=O)SCC3)cc1` it was -1 (inactive); in that of `COCCOC(=O)C1=C(C)NC(=O)NC1c1ccc(Br)s1` (configuration not stated), -0.55 (inactive). `CCOC(=O)c1c(C)oc2ccc(N(C(=O)c3ccccc3Cl)S(=O)(=O)c3cccc([N+](=O)[O-])c3)cc12`: the z-score was -0.28 (inactive). To `Cn1ncc([N+](=O)[O-])c1C#N` belongs -0.09 (inactive). To `Nc1nnc2c(n1)-c1ccccc1C2=O` belongs 0.84 (inactive). In the case of `O=C(O)COc1ccc(-c2cc(C(=O)O)c3cc(Br)ccc3n2)cc1` it was 0.41 (inactive); in that of `O=C(COC(=O)c1ccc(N2C(=O)c3ccccc3C2=O)cc1)c1ccc(Cl)cc1`, -1.36 (inactive); in that of `COc1cc(C(=O)Nc2ccc(C(C)=O)cc2)cc(OC)c1OC`, 0.14 (inactive).

`COc1cccc(C(=O)Nc2ccc3nc(N4CCCCC4)cc(C)c3c2)c1`: the z-score was -0.1 (inactive). To `CC(=O)c1cccc(N2C(=O)c3ccc(C(=O)OCC(=O)c4cccc([N+](=O)[O-])c4)cc3C2=O)c1` belongs -0.12 (inactive); to `CCOC(=O)c1sc(NC(=O)COc2ccc(C(C)C)c(C)c2)nc1C`, -0.5 (inactive); to `CCOc1ccc(N=C2NC(=O)C(CC(=O)Nc3ccc(Br)cc3)S2)cc1` (configuration not stated), -0.81 (inactive). In the case of `CCOC(=O)Cc1nnc(NC(=O)c2ccc([N+](=O)[O-])cc2)s1` it was -0.27 (inactive); in that of `Cc1ccc(-c2nnn(CC(=O)Nc3ccc(OC(F)(F)F)cc3)n2)cc1`, 0.34 (inactive); in that of `CCCn1c(C(C)NC(=O)C(C)(C)C)nc2ccccc21` (configuration not stated), -0.58 (inactive). For the compound `O=P(Cc1cccc(CP(=O)(c2ccccc2)c2ccccc2)n1)(c1ccccc1)c1ccccc1`, the z-score is -1.8 (inactive). To `CCCCNC(=O)c1ccc[nH]c1=S` belongs 0.16 (inactive); to `Cc1ccccc1CSC1=NCCN1C(=O)C12CC3CC(CC(C3)C1)C2`, -0.58 (inactive). To `O=C(c1oc(=O)c2ccccc2c1-c1ccccc1)N1CCc2ccccc21` belongs 0.81 (inactive).

`Cc1cccc(N2CCN(C(=O)c3ccc4nc5ccc(Cl)cc5c(=O)n4c3)CC2C)c1` (configuration not stated): the z-score is 0.3 (inactive). In the case of `COc1ccc(C2Nc3ccccc3C(=O)N2c2ccc(Cl)cc2)cc1COc1ccccn1` (configuration not stated), the z-score is 0.19 (inactive).

Turning to `N=C1N=C(N)C(Cc2ccccc2)S1` (configuration not stated), the z-score is -0.59 (inactive). To `COc1ccc(OC)c2[nH]c(=O)c(CCNC(=O)c3ccccc3I)cc12` belongs -0.19 (inactive); to `CC1CC(C)(C)NC(=S)N1CCC(=O)Nc1ccc(OC(F)(F)F)cc1` (configuration not stated), -0.78 (inactive); to `CCn1c(SCC(=O)Nc2ccc(F)cc2)nc2c(c1=O)SC(C)C2` (configuration not stated), -0.54 (inactive). Take `CCOC(=O)c1c(O)cc2ccccc2c1O`: the z-score was 0.14 (inactive). To `Cc1cccc(NC(N)=Nc2nc(CSc3ccc(Cl)cc3)cc(=O)[nH]2)c1` belongs 0.03 (inactive); to `Cc1ccc(CNC(=O)CCNC(=O)Cn2ccc3ccccc3c2=O)cc1`, -0.31 (inactive). As to `CC(C)c1ccccc1NC(=O)c1ccccc1`, the z-score is 0.08 (inactive). Regarding `CCOc1ccccc1NC(=O)c1sc2ncnc(N3CCCCC3C)c2c1C` (configuration not stated), the z-score was 1.12 (inactive). For the compound `O=C(Nc1ccc(Oc2ccccc2)cc1)c1cn(-c2ccc(Cl)cc2)c(=O)c2ccccc12`, the z-score was -0.93 (inactive). In the case of `O=C1C2C3C=CC(C3)C2C(=O)N1c1ccc(Nc2ccc3c(c2)CCC3)c([N+](=O)[O-])c1` (configuration not stated) it was -1.35 (inactive); in that of `O=C(CN1C(=O)c2cccc3cccc1c23)N1CCCCCC1`, 0.09 (inactive); in that of `CCCCN(C)Cc1c(O)ccc2c(=O)c(Oc3ccc(CC)cc3)c(C(F)(F)F)oc12`, -0.69 (inactive). For the compound `Cc1ccccc1NC(=O)CC1Sc2ccccc2NC1=O` (configuration not stated), the z-score is -0.07 (inactive). In the case of `Cn1c(=O)c(=O)n(C)c2cc(S(=O)(=O)N3CCCc4ccccc43)ccc21` it was -0.1 (inactive). To `Cc1cccc(C)c1NC(=O)CSc1ccc([N+](=O)[O-])cn1` belongs 0.01 (inactive); to `Cc1ccc(S(=O)(=O)N2CCCCCC2)cc1C(=O)Nc1ccc(Br)cc1`, -0.48 (inactive); to `CCCCCCn1c(SCC(=O)c2ccccc2)nc2c1c(=O)[nH]c(=O)n2C`, -0.58 (inactive). With `CC(C)CC(=O)N1CCN(Cc2cccc(Cl)c2)CC1`, the z-score is -4 (active). To `CCOC(=O)C1CCN(c2nc(-c3cccc(C)c3)nc3ccccc23)CC1` belongs -0.19 (inactive); to `Cc1ccc(S(=O)(=O)C2(C(=O)N(C)Cc3ccccc3)CC2)cc1`, 0.74 (inactive); to `COc1ccc(OC)c(NC(=O)c2c(NCc3ccc(C)o3)sc3c2CCC3)c1`, -1.95 (inactive).

For the origin of these results see PubChem BioAssay AID745 (Emory University Molecular Libraries Screening Center, 2007).
